The values below come from PMC8384837, “Expanding the binding specificity for RNA recognition by a PUF domain”.

Where a chain is given by its changes, count along the chain named.

What all share (assay): yeast three-hybrid, YBZ-1, SC-Leu-His + 0.5 mM 3-AT, 4 days
Holding throughout (conditions): tags: N-Gal4 AD-HA kept; label: inside an RPR1-promoter hybrid RNA with tandem MS2 sites; ssRNA

Test [1] concerns the target T1, PUM1 PUF domain R6-EWG (Homo sapiens, UniProt Q14671 828-1176, N1043E;Y1044W;Q1047G).
T1 sequence: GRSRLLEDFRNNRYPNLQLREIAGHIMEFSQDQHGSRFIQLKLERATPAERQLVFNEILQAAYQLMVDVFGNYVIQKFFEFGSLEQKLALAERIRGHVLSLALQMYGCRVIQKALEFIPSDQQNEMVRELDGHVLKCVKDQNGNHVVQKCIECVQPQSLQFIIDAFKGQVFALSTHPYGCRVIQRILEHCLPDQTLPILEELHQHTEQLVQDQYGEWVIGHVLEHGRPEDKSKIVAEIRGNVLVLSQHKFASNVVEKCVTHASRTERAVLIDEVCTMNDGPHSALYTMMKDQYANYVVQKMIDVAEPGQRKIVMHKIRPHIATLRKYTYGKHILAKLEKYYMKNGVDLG
Summed up: (§1)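 The interaction score is the logarithmic change in variant frequency from input to selection. It uses log2, with a pseudocount of 1 for absent variants, and frequencies came from PCR-amplified, Illumina-sequenced repeat regions. The libraries were Pumilio-1 PUF domains randomized at the three base-contacting residues per repeat, co-expressed with matching RNA elements in strain YBZ-1 (LexA–MS2 coat fusion, HIS3 reporter). Plating lasted four days on SC-Leu (input) or SC-Leu-His + 0.5 mM 3-AT (selection).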

The target of test [2] is T2, PUM1 PUF domain R6-VWM (Homo sapiens, UniProt Q14671 828-1176, N1043V;Y1044W;Q1047M).
T2 sequence: T1 sequence with E216V, G220M
Summed up: as §1

Test [3] has as its target PUM1 PUF domain R8-QFR (Homo sapiens, UniProt Q14671 828-1176, N1122Q;Y1123F;Q1126R). Summed up: as §1
Test [4] addresses PUM1 PUF domain R8-QYP (Homo sapiens, UniProt Q14671 828-1176, N1122Q;Q1126P). Summed up: as §1
The target in test [5] is PUM1 PUF domain R8-RRR (Homo sapiens, UniProt Q14671 828-1176, N1122R;Y1123R;Q1126R). Summed up:
as §1

Test [6] concerns the target PUM1 PUF domain R4-GHW (Homo sapiens, UniProt Q14671 828-1176, N971G;Q975W). Summed up: as §1
Test [7] addresses PUM1 PUF domain R4-CMN (Homo sapiens, UniProt Q14671 828-1176, N971C;H972M;Q975N). Summed up:
as §1

Test [8] deals with T3, PUM1 PUF domain R6-RYG (Homo sapiens, UniProt Q14671 828-1176, N1043R;Q1047G).
T3 sequence: T1 sequence with E216R, W217Y
Summed up: as §1

Test [9] addresses PUM1 PUF domain R8-RRY (Homo sapiens, UniProt Q14671 828-1176, N1122R;Y1123R;Q1126Y). Summed up: as §1
For test [10], the target named is PUM1 PUF domain R4-WGV (Homo sapiens, UniProt Q14671 828-1176, N971W;H972G;Q975V). Summed up: as §1
In test [11] the target is T4, PUM1 PUF domain R6-DWG (Homo sapiens, UniProt Q14671 828-1176, N1043D;Y1044W;Q1047G).
T4 sequence: T1 sequence with E216D
Summed up:
as §1

For test [12], the target named is PUM1 PUF domain R3-IFR (Homo sapiens, UniProt Q14671 828-1176, C935I;R936F;Q939R). Summed up: as §1
Test [13] concerns the target PUM1 PUF domain R3-RRP (Homo sapiens, UniProt Q14671 828-1176, C935R;Q939P). Summed up:
as §1

The target of test [14] is PUM1 PUF domain R7-LSV (Homo sapiens, UniProt Q14671 828-1176, S1079L;N1080S;E1083V). Summed up:
as §1

The target of test [15] is PUM1 PUF domain R7-LYW (Homo sapiens, UniProt Q14671 828-1176, S1079L;N1080Y;E1083W). Summed up:
as §1

Test [16] concerns the target PUM1 PUF domain R2-KLV (Homo sapiens, UniProt Q14671 828-1176, N899K;Y900L;Q903V). Summed up:
as §1

In test [17] the target is T5, PUM1 PUF domain R1-QFR R2-VFQ R6-SWD (Homo sapiens, UniProt Q14671 828-1176, S863Q;R864F;Q867R;N899V;Y900F;N1043S;Y1044W;Q1047D).
T5 sequence: T1 sequence with S36Q, R37F, Q40R, N72V, Y73F, E216S, G220D
Summed up: as §1

For test [18], the target named is T6, PUM1 PUF domain R6-AWV (Homo sapiens, UniProt Q14671 828-1176, N1043A;Y1044W;Q1047V).
T6 sequence: T1 sequence with E216A, G220V
Summed up: as §1

The target of test [19] is PUM1 PUF domain R4-QPA (Homo sapiens, UniProt Q14671 828-1176, N971Q;H972P;Q975A). Summed up: as §1
Test [20] has as its target PUM1 PUF domain R5-GSE (Homo sapiens, UniProt Q14671 828-1176, C1007G;R1008S;Q1011E). Summed up:
as §1

Take “GGCUAGAACUAGUGGAUCCCCCGGCGCCCGGCGGCUCGAGCCCGGGUAAGUGUAAAUAGUCUGCAUGCCGCCGGGCGCCAUGCCUGCAGGUCGACUCUAGAAAACAUG”: the binding signal was 4.03 log2 enrichment (interaction score) in test [1]; 4.44 log2 enrichment (interaction score) in test [2]; 4.27 log2 enrichment (interaction score) in test [3]; 2.62 log2 enrichment (interaction score) in test [4]; 5.23 log2 enrichment (interaction score) in [5]; 5.62 log2 enrichment (interaction score) in [6]. Further, the binding signal is 3.59 log2 enrichment (interaction score) in test [7]; 2.84 log2 enrichment (interaction score) in test [8]; 0.87 log2 enrichment (interaction score) in [9]; 3.11 log2 enrichment (interaction score) in test [10]; 4.07 log2 enrichment (interaction score) in test [11].

With “GGCUAGAACUAGUGGAUCCCCCGGCGCCCGGCGGCUCGAGCCCGGGUAAGUGUAAUUAGUCUGCAUGCCGCCGGGCGCCAUGCCUGCAGGUCGACUCUAGAAAACAUG”, the binding signal was 3.8 log2 enrichment (interaction score) in test [12] and 4.3 log2 enrichment (interaction score) in [13].

Take “GGCUAGAACUAGUGGAUCCCCCGGCGCCCGGCGGCUCGAGCCCGGGUAAGUUUAAAUAGUCUGCAUGCCGCCGGGCGCCAUGCCUGCAGGUCGACUCUAGAAAACAUG”: the binding signal in test [14] is 4.05 log2 enrichment (interaction score); in [15], 4.45 log2 enrichment (interaction score).

In the case of “GGCUAGAACUAGUGGAUCCCCCGGCGCCCGGCGGCUCGAGCCCGGGUAAGUGUAAAGAGUCUGCAUGCCGCCGGGCGCCAUGCCUGCAGGUCGACUCUAGAAAACAUG”, the binding signal in [16] was 6.33 log2 enrichment (interaction score).

Regarding “GGCUAGAACUAGUGGAUCCCCCGGCGCCCGGCGGCUCGAGCCCGGGUAAGUGGAAAACGUCUGCAUGCCGCCGGGCGCCAUGCCUGCAGGUCGACUCUAGAAAACAUG”, the binding signal in test [17] is 5 log2 enrichment (interaction score).

Consider “GGCUAGAACUAGUGGAUCCCCCGGCGCCCGGCGGCUCGAGCCCGGGUAAGUGUAAGUAGUCUGCAUGCCGCCGGGCGCCAUGCCUGCAGGUCGACUCUAGAAAACAUG”, for which the binding signal in test [12] was 5.53 log2 enrichment (interaction score).

Turning to “GGCUAGAACUAGUGGAUCCCCCGGCGCCCGGCGGCUCGAGCCCGGGUAAGUGAAAAUAGUCUGCAUGCCGCCGGGCGCCAUGCCUGCAGGUCGACUCUAGAAAACAUG”, the binding signal in test [1] was 1.75 log2 enrichment (interaction score); in [2] it was 6.06 log2 enrichment (interaction score); in test [8] it was 0.78 log2 enrichment (interaction score); in test [18], 2.78 log2 enrichment (interaction score).

Consider “GGCUAGAACUAGUGGAUCCCCCGGCGCCCGGCGGCUCGAGCCCGGGUAAGUGUAUAUAGUCUGCAUGCCGCCGGGCGCCAUGCCUGCAGGUCGACUCUAGAAAACAUG”, for which the values for the binding signal in test [19], in [6] and in test [10] were 3.55 log2 enrichment (interaction score), 4.35 log2 enrichment (interaction score) and 3.61 log2 enrichment (interaction score), respectively.

Turning to “GGCUAGAACUAGUGGAUCCCCCGGCGCCCGGCGGCUCGAGCCCGGGUAAGUGUACAUAGUCUGCAUGCCGCCGGGCGCCAUGCCUGCAGGUCGACUCUAGAAAACAUG”, the binding signal in test [6] was 4.34 log2 enrichment (interaction score); in test [10] it was 3.2 log2 enrichment (interaction score).

Take “GGCUAGAACUAGUGGAUCCCCCGGCGCCCGGCGGCUCGAGCCCGGGUAAGCGUAAAUAGUCUGCAUGCCGCCGGGCGCCAUGCCUGCAGGUCGACUCUAGAAAACAUG”: the binding signal in test [3] was 5.16 log2 enrichment (interaction score); in [5] it was 5.62 log2 enrichment (interaction score); in test [9] it was 2.72 log2 enrichment (interaction score).

For “GGCUAGAACUAGUGGAUCCCCCGGCGCCCGGCGGCUCGAGCCCGGGUAAGUGUGAAUAGUCUGCAUGCCGCCGGGCGCCAUGCCUGCAGGUCGACUCUAGAAAACAUG”, the binding signal in test [20] was 3.41 log2 enrichment (interaction score).
